Measurements from PubChem BioAssay AID1779 (Sanford-Burnham Center for Chemical Genomics, 2009).
Screen size: about 290,000 compounds; about 160 (0.055%) were called active. The entries come from a sample that favours actives as a whole. A number with no mark means an inactive call. Cut-off read from the data, not from the text of the source: active = inhibition above about 50%; inactive = the rest.

biological target: Tyrosine-protein phosphatase non-receptor type 22 (Homo sapiens) (UniProt Q9Y2R2); test: PTPN22 lymphoid phosphatase activity blockers – biochemical, fluorescence intensity, uHTS (AID 1779); settings: recombinant LYP phosphatase, at 11.5 µM, stronger effect = higher value;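 note: plate controls were vehicle with enzyme for no effect and no enzyme for full effect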
Sequence (Q9Y2R2 whole entry, looked up): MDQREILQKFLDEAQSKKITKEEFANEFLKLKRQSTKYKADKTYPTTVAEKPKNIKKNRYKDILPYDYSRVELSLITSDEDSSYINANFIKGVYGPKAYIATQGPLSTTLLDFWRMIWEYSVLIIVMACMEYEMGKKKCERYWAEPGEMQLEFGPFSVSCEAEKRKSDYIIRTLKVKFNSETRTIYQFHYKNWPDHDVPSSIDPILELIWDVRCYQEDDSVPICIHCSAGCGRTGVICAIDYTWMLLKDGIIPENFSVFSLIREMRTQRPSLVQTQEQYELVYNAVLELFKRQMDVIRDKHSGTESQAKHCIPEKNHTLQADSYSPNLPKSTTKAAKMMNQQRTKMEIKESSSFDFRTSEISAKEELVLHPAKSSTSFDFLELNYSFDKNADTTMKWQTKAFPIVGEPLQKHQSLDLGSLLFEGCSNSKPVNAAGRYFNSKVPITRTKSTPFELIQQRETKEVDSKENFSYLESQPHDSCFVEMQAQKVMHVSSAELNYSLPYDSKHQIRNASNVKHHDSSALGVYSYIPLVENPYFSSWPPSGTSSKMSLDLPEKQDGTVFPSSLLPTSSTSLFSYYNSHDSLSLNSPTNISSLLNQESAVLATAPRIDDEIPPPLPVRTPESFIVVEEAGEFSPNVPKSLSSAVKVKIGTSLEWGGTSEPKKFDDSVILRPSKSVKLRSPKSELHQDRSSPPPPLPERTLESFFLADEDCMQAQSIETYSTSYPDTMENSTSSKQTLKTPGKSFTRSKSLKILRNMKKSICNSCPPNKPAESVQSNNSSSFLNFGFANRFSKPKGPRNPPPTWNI

Compound	inhibition
O=C(O)CCN1C(=O)/C(=C/c2ccc(-c3nc4ccccc4s3)o2)SC1=S	14.6%
O=[N+]([O-])c1cc(Br)cc(/C=N/n2cnnc2)c1O	76.8% (active)
CCOC(=O)c1cnc2c(Cl)c(Cl)ccc2c1NCCN1CCOCC1	59.4% (active)
N#Cc1ccc(N/N=C/c2cn(-c3ccccc3)nc2-c2ccccc2)c([N+](=O)[O-])c1	-1.1%
O=C(NC1CCSc2ccccc21)c1ccc(C(F)(F)F)cc1 (configuration not stated)	-7.3%
CCn1cc(Br)c(C(=O)NC(=S)Nc2ccc(C(=O)OC)cc2)n1	65.2% (active)
Cc1[nH]c2ccccc2c1N=Nc1c(C)n(C)n(-c2ccccc2)c1=O	94.5% (active)
CCOC(=O)N1CCN(c2cc(NCCC(=O)O)c3c4c(onc24)-c2ccccc2C3=O)CC1	3.3%
C#CCOc1ccc(/C=N/NC(=O)c2cccnc2)cc1OCC	1.2%
C=CCn1c(C)cc(C(=O)CN2NS(=O)(=O)c3ccccc3C2=O)c1C	-3.8%
Brc1cccc(C2Nc3cccc4cccc(c34)N2)c1	-6.2%
COc1ccc(C2CC(=O)OC3=C2C(=O)CC(C)(C)C3)c(OC)c1 (configuration not stated)	-2.3%
CCC(=O)N1CCc2nc(-c3ccccc3)sc2C1	-5.1%
O=C(Nc1nccs1)c1ccc(S(=O)(=O)c2ccccc2)cc1	-4.6%
Cc1cccc(C)c1NC(=O)Cn1c(=O)n(CCCC(=O)NC2CCN(Cc3ccccc3)CC2)c(=O)c2ccccc21	-5.3%
CCn1cc(CNC(=O)c2cc([N+](=O)[O-])c(C)c([N+](=O)[O-])c2)cn1	55.6% (active)
C=CCN(CC=C)C(=S)NC(=O)/C=C/c1ccccc1	2.6%
CCCCN(C)CCC(=O)Nc1ccc2c(c1)CCC2	-2.9%
Cc1ccc2[nH]c(=O)cc(C(=O)OCC(=O)c3ccc(F)cc3)c2c1	1.2%
CC(=O)Nc1ccc(S(=O)(=O)NNC(=O)COc2ccc(C(C)(C)C)cc2)cc1	-2.6%
CCc1nnc(NS(=O)(=O)c2ccc(NC(=O)c3cccc4ccccc34)cc2)s1	1.6%
Nc1ccc2nc3c(=O)n(C4CCCCC4)c(=O)[nH]c3nc2c1	4.7%
COc1ccc(OC(C)C(=O)N2CC(C)OC(C)C2)cc1 (configuration not stated)	63.6% (active)
COc1cc(SC#N)ccc1N=Cc1c(C)[nH]n(-c2ccc(C)c(C)c2)c1=O	-5.7%

Compound	inhibition
CCn1c(SCC(=O)N/N=C(/C)c2ccncc2)nc2ccccc21	-6.6%
O=C(CCN1C(=O)c2ccccc2S1(=O)=O)Nc1ccccc1O	-0.2%
COc1ccc(CNC(=O)c2cc(-c3ccccc3O)n[nH]2)cc1	53.5% (active)
C=CCN(CC=C)C(=S)NC(=O)/C=C/c1ccc(OC)cc1	8.3%
COc1cc2c(cc1OC)-c1nnc(-c3ccco3)n1C1(CCCC1)C2	-4.3%
Cc1ccc(C(C(=O)NC2CCCC2)N2CCc3ccccc32)cc1 (configuration not stated)	0.4%
S=C(NCc1ccc(Cl)cc1Cl)NC1CCCCC1	68.1% (active)
COC(=O)C1CCN(c2ccc([N+](=O)[O-])cc2)CC1	-2.8%
CC(=O)Nc1ccc(NC(=O)CSc2ccc(-c3sc(C)nc3C)nn2)cc1	-10.3%
Cc1c(C)n(C(=O)CN2CCN(c3ccccn3)CC2)c2ccccc12	5.2%
CCCc1cc(C(=O)NC2CCCN(Cc3ccccc3F)C2)no1 (configuration not stated)	-1.5%
Cc1nc(-c2ccc(S(=O)(=O)N3CCN(CCc4ccccc4)CC3)s2)cs1	-0.7%
CC(=O)N1CCc2c(sc3c2c(=O)n(-c2ccccc2)c(=O)n3CC(=O)NCC2CCCO2)C1 (configuration not stated)	-11%
COc1ccc(NC(=O)C2CCCN(S(=O)(=O)c3c(C)n[nH]c3C)C2)c(OC)c1 (configuration not stated)	-2%
COc1ccccc1OCC(=O)OCC(=O)Nc1ncc(Cl)cc1Cl	-9.7%
O=C(NC1CCCCC1)C(c1ccccc1)N1CCc2ccccc21 (configuration not stated)	3%
OCCC1CN(Cc2cccn2-c2ncccn2)CCN1C1CCCC1 (configuration not stated)	-9.8%
O=C(NC1CCN(Cc2ccccc2)CC1)C1CCCN(c2nnc(-n3cccc3)s2)C1 (configuration not stated)	-1.4%
CCN(CC)CCNC(=O)Cc1nn(CC)c(=O)c2ccccc12	-9.1%
CCN(CC)S(=O)(=O)c1ccc(N2CCOCC2)c(NC(=O)Cc2cccc3ccccc23)c1	-0.8%
COc1ccc(OC(C)C(=O)N2CCC(C)CC2)cc1 (configuration not stated)	-5.6%
CC/C(=N\O)c1c(O)c2c(n(-c3ccccc3)c1=O)CCCC2	3.9%
N#Cc1c(/N=C\c2ccc(O)c([N+](=O)[O-])c2)sc2c1CCCC2	7.9%
